Experimental data reported in PubChem BioAssay AID1159580 (chemical genetic matrix, 2015).
“And” between values parts separate entries of the source, which are not always exact repeats. Equal entries are not always repeated. Among all 5,500 compounds or so, about 2,000 (36%) were called active. Inconclusive results (about 18%) are left out. No stated cut-off is given here; in the data, active means normalized growth mostly below about 0.91 (no sharp cut-off); inconclusive means no clear call, values can overlap the other calls; inactive means mostly above about 0.92. Some of the results follow.

Experiment: chemical genetic growth profiling, strain panel (AID 1159580);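 further: tested at 20 µM; growth read once vehicle control cultures reached saturation at 30 °C; 1 = growth at the plate median or of vehicle wells; lower values mean less growth of the strain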
Conditions: S. cerevisiae deletion strains, growth OD

Measured: normalized growth

CCCCCC1C(=O)CCC1CC(=O)O (stereo unspecified)
inactive: locus YAL013W, strain DEP1, active compounds read low 0.997 | locus YAL021C, strain ccr4, active compounds read low 0.984 | locus YAL026C, strain drs2, active compounds read low 0.994 | locus YAL030W, strain snc1, active compounds read low 0.984 | locus YBL061C, strain skt5, active compounds read low 0.988 | locus YBR009C, strain hhf1, active compounds read low 1.01 | locus YBR021W, strain FUR4, active compounds read low 0.991 | locus YBR023C, strain chs3, active compounds read low 0.99 | locus YBR171W, strain sec66, active compounds read low 1 | locus YBR229C, strain ROT2, active compounds read low 1 | locus YBR231C, strain swc5, active compounds read low 1 | locus YBR279W, strain paf1, active compounds read low 0.98 | locus YCL011C, strain gbp2, active compounds read low 0.995 | locus YCL016C, strain dcc1, active compounds read low 0.98 | locus YCL029C, strain bik1, active compounds read low 0.998 | locus YCL061C, strain MRC1, active compounds read low 0.991 | locus YCL069W, strain vba3, active compounds read low 0.995 | locus YCR088W, strain abp1, active compounds read low 0.976 | locus YDL005C, strain med2, active compounds read low 0.982 | locus YDL035C, strain GPR1, active compounds read low 1.01 | locus YDL040C, strain nat1, active compounds read low 0.995 | locus YDL074C, strain BRE1, active compounds read low 1.01 | locus YDL101C, strain DUN1, active compounds read low 1.01 | locus YDL134C, strain PPH21, active compounds read low 1.06 | locus YDL185W, strain tfp1, active compounds read low 0.974 | locus YDL192W, strain arf1, active compounds read low 0.986 | locus YDR001C, strain nth1, active compounds read low 0.986 | locus YDR069C, strain doa4, active compounds read low 1.01 | locus YDR101C, strain arx1, active compounds read low 0.99 | locus YDR137W, strain rgp1, active compounds read low 0.998 | locus YDR150W, strain NUM1, active compounds read low 1.02 | locus YDR159W, strain sac3, active compounds read low 0.997 | locus YDR162C, strain NBP2, active compounds read low 1.04 | locus YDR195W, strain ref2 0.999 | locus YDR297W, strain sur2, active compounds read low 0.988 | locus YDR318W, strain mcm21, active compounds read low 0.992 | locus YDR334W, strain swr1, active compounds read low 0.981 | locus YDR335W, strain msn5, active compounds read low 0.981 | locus YDR388W, active compounds read low 0.994 | locus YDR392W, strain spt3, active compounds read low 0.91 | locus YDR502C, strain sam2, active compounds read low 1.01 | locus YEL003W, strain gim4, active compounds read low 0.987 | locus YEL037C, strain rad23, active compounds read low 0.972 | locus YEL061C, strain CIN8 (second series), active compounds read low 0.984 | locus YEL061C, strain CIN8, active compounds read low 1 | locus YER015W, strain faa2, active compounds read low 0.983 | locus YER016W, strain bim1, active compounds read low 0.984 | locus YER110C, active compounds read low 0.982 | locus YER111C, strain swi4, active compounds read low 0.975 | locus YER155C, strain BEM2 (second series), active compounds read low 0.982 | locus YER155C, strain BEM2, active compounds read low 0.989 | locus YER167W, strain BCK2, active compounds read low 1.01 | locus YFR010W, strain ubp6, active compounds read low 0.987 | locus YGL078C, strain dbp3, active compounds read low 0.988 | locus YGL086W, strain mad1, active compounds read low 0.994 | locus YGL167C, strain pmr1, active compounds read low 0.986 | locus YGL173C, strain kem1, active compounds read low 0.989 | locus YGL227W, strain vid30, active compounds read low 0.998 | locus YGL240W, strain doc1, active compounds read low 0.998 | locus YGL248W, strain PDE1, active compounds read low 0.998 | locus YGL253W, strain hxk2, active compounds read low 0.996 | locus YGR135W, strain pre9, active compounds read low 0.994 | locus YGR252W, strain gcn5, active compounds read low 0.993 | locus YHR013C, strain ard1, active compounds read low 0.972 | locus YHR027C, strain rpn1, active compounds read low 0.98 | locus YHR030C, strain SLT2, active compounds read low 0.992 and 0.982 | locus YHR079C, strain IRE1 (second series), active compounds read low 0.987 | locus YHR079C, strain IRE1, active compounds read low 0.99 | locus YHR094C, strain hxt1, active compounds read low 0.969 | locus YHR129C, strain ARP1, active compounds read low 1 | locus YHR142W, strain chs7, active compounds read low 0.973 | locus YHR200W, strain rpn10, active compounds read low 0.988 | locus YIL066C, strain RNR3, active compounds read low 1.03 | locus YIL073C, strain SPO22, active compounds read low 1.04 | locus YIL125W, strain kgd1, active compounds read low 0.985 | locus YIR030C, strain dcg1, active compounds read low 0.986 | locus YJL092W, strain hpr5, active compounds read low 0.983 | locus YJL095W, strain BCK1 (second series), active compounds read low 0.993 | locus YJL095W, strain BCK1, active compounds read low 1.05 and 0.989 | locus YJL115W, strain asf1, active compounds read low 0.973 | locus YJL129C, strain trk1, active compounds read low 0.961 | locus YJL134W, strain LCB3, active compounds read low 0.991 | locus YJL154C, strain vps35, active compounds read low 0.982 | locus YJL164C, strain tpk1, active compounds read low 0.998 | locus YJL166W, strain qcr8, active compounds read low 0.996 | locus YJL168C, strain set2, active compounds read low 0.991 | locus YJL187C, strain SWE1 (second series), active compounds read low 1.02 | locus YJL187C, strain SWE1, active compounds read low 0.984 | locus YJR043C, strain POL32, active compounds read low 1.03 | locus YJR066W, strain TOR1, active compounds read low 0.967 | locus YKL009W, strain mrt4, active compounds read low 0.972 | locus YKL068W, active compounds read low 0.981 | locus YKL085W, strain MDH1 (second series), active compounds read low 0.992 | locus YKL085W, strain MDH1, active compounds read low 0.992 | locus YKL160W, strain elf1, active compounds read low 0.978 | locus YKL190W, strain CNB1, active compounds read low 1 | locus YKR001C, strain vps1, active compounds read low 0.987 | locus YKR026C, strain gcn3, active compounds read low 0.985 | locus YKR091W, strain srl3, active compounds read low 0.98 | locus YLL001W, strain dnm1, active compounds read low 0.961 | locus YLL026W, active compounds read low 0.994 | locus YLL041C, strain sdh2, active compounds read low 0.989 | locus YLR027C, strain aat2, active compounds read low 0.984 | locus YLR039C, strain RIC1, active compounds read low 1.06 | locus YLR058C, strain SHM2, active compounds read low 1.01 | locus YLR102C, strain apc9, active compounds read low 0.978 | locus YLR113W, strain HOG1, active compounds read low 0.95 | locus YLR221C, strain rsa3, active compounds read low 0.993 | locus YLR258W, strain gsy2, active compounds read low 0.986 | locus YLR262C, strain YPT6 (second series), active compounds read low 0.99 | locus YLR262C, strain YPT6, active compounds read low 1.07 | locus YLR268W, strain sec22, active compounds read low 1 | locus YLR320W, strain mms22, active compounds read low 0.967 | locus YLR330W, strain CHS5, active compounds read low 0.993 | locus YLR342W, strain FKS1 (second series), active compounds read low 1.02 | locus YLR342W, strain FKS1, active compounds read low 0.982 | locus YLR357W, strain rsc2, active compounds read low 0.994 | locus YLR370C, strain arc18, active compounds read low 0.983 | locus YLR371W, strain rom2, active compounds read low 0.987 | locus YLR384C, strain iki3, active compounds read low 0.978 | locus YLR418C, strain cdc73, active compounds read low 0.989 | locus YML016C, strain PPZ1, active compounds read low 0.995 | locus YML032C, strain rad52, active compounds read low 0.987 | locus YML120C, strain ndi1, active compounds read low 0.99 | locus YML124C, strain tub3, active compounds read low 0.985 | locus YMR058W, strain fet3, active compounds read low 0.983 | locus YMR078C, strain ctf18, active compounds read low 1.01 | locus YMR125W, strain sto1, active compounds read low 0.965 | locus YMR129W, active compounds read low 0.989 | locus YMR205C, strain PFK2, active compounds read low 0.969 | locus YMR223W, strain ubp8, active compounds read low 0.994 | locus YMR231W, strain pep5, active compounds read low 0.983 | locus YMR307W, strain GAS1, active compounds read low 1.06 | locus YNL067W, strain RPL9B, active compounds read low 1.04 | locus YNL071W, strain lat1, active compounds read low 0.99 | locus YNL128W, strain TEP1, active compounds read low 1 | locus YNL183C, strain NPR1, active compounds read low 0.931 | locus YNL209W, strain ssb2, active compounds read low 0.995 | locus YNL233W, strain BNI4, active compounds read low 1.03 | locus YNL248C, strain rpa49, active compounds read low 0.99 | locus YNL250W, strain rad50, active compounds read low 0.976 | locus YNL271C, strain bni1, active compounds read low 0.969 | locus YNL298W, strain CLA4, active compounds read low 0.968 | locus YNL307C, strain MCK1, active compounds read low 0.989 | locus YNL322C, strain KRE1 (second series), active compounds read low 0.972 | locus YNR049C, strain mso1, active compounds read low 0.984 | locus YNR052C, strain pop2, active compounds read low 0.975 | locus YOL006C, strain TOP1, active compounds read low 1.02 | locus YOL012C, strain htz1 1.21 | locus YOL147C, strain pex11, active compounds read low 0.986 | locus YOR001W, strain rrp6, active compounds read low 0.997 | locus YOR061W, strain CKA2, active compounds read low 0.996 | locus YOR069W, strain VPS5, active compounds read low 0.993 | locus YOR070C, strain gyp1, active compounds read low 0.99 | locus YOR080W, strain dia2, active compounds read low 0.987 | locus YOR083W, strain WHI5, active compounds read low 0.959 | locus YOR106W, strain vam3, active compounds read low 0.987 | locus YOR136W, strain idh2, active compounds read low 0.982 | locus YOR144C, strain elg1, active compounds read low 0.994 | locus YOR184W, strain ser1, active compounds read low 1.02 | locus YOR231W, strain MKK1, active compounds read low 1.01 | locus YOR265W, strain rbl2, active compounds read low 0.989 | locus YOR270C, strain vph1, active compounds read low 0.961 | locus YOR290C, strain snf2, active compounds read low 0.916 | locus YOR316C, strain cot1, active compounds read low 0.981 | locus YPL051W, strain arl3, active compounds read low 0.982 | locus YPL055C, strain LGE1, active compounds read low 1.06 | locus YPL078C, strain atp4, active compounds read low 0.979 | locus YPL106C, strain sse1, active compounds read low 0.99 | locus YPL240C, strain hsp82, active compounds read low 0.985 | locus YPL256C, strain CLN2, active compounds read low 0.964 | locus YPR119W, strain clb2, active compounds read low 0.988 | locus YPR141C, strain kar3, active compounds read low 0.981 | locus YPR163C, strain tif3, active compounds read low 0.978 | locus YPR167C, strain met16, active compounds read low 0.997 | strain wtn01, active compounds read low 1.01
